# Source: PubChem BioAssay (NCI)
# Compounds without any hit were thinned out: in the full panel of roughly 79,000, 15% have a hit. Values without a mark were called inactive. Calls of active or inactive are those of the source. Rule as the data show it: active = growth inhibition above about 70%; inactive = the rest.
# Tests used:
# [1] = NCI Yeast Anticancer Drug Screen. Data for the rad50 strain (AID 155);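 also: 0% = growth of vehicle-only cultures of the same strain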; settings: S. cerevisiae rad50 strain growth inhibition; at 50.0 µM; stronger effect = higher value
# Outline: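 Growth of the mutant yeast was measured after compound exposure and referenced to vehicle-treated cultures.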
# [2] = NCI Yeast Anticancer Drug Screen. Data for the mec2-1 strain (AID 157); settings: S. cerevisiae mec2-1 strain, at 50.0 µM, stronger effect = higher value
# Outline: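 Yeast mec2-1 mutant treated with compound. Readout: growth inhibition vs vehicle controls.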
# [3] = NCI Yeast Anticancer Drug Screen. Data for the sgs1 mgt1 strain (AID 161);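 also: 0% = growth of cultures given vehicle only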; settings: S. cerevisiae sgs1 mgt1 strain, at 50.0 µM, stronger effect = higher value
# Outline: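 Read-out: growth inhibition vs vehicle controls. Cells: mutant yeast strain deficient in DNA damage repair.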
# [4] = NCI Yeast Anticancer Drug Screen. Data for the cln2 rad14 strain (AID 165);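 also: 0% = growth equal to vehicle treated cultures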; settings: S. cerevisiae cln2 rad14 strain, at 50.0 µM, stronger effect = higher value
# Outline: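 cln2 rad14 yeast strain; compound exposure; growth inhibition read vs vehicle controls.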
# [5] = NCI Yeast Anticancer Drug Screen. Data for the bub3 strain (AID 167); settings: S. cerevisiae bub3 mutant strain, at 50.0 µM, stronger effect = higher value
# Outline: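 Whole-cell yeast assay. The mutant strain was incubated with compounds, and growth inhibition was determined by comparison with vehicle-treated cells.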
# [6] = NCI Yeast Anticancer Drug Screen. Data for the mlh1 rad18 strain (AID 175); settings: S. cerevisiae mlh1 rad18 strain growth inhibition; at 50.0 µM; stronger effect = higher value
# Outline: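 Yeast w/ defined DNA-repair lesions; compound exposure; growth vs vehicle controls → % inhibition.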
Structure (SMILES),growth inhibition [1],growth inhibition [2],growth inhibition [3],growth inhibition [4],growth inhibition [5],growth inhibition [6]
CC1c2c(Cl)nc3ccccc3c2Oc2c1c(Cl)nc1ccccc21,7.05%,5.1%,-6.05%,18.3%,5.1%,22.1%
C1CCC2(CC1)CCCO2,-6.3%,6.2%,-0.9%,10.5%,23.6%,19.4%
Cc1ccc2c(c1)[nH]c(=S)n2/C=C1\C(=O)Oc2ccccc2C1=O,-43.8%,-42.1%,-44.4%,-31.7%,-42%,-46%
O=C(O)Cc1cc(Cl)ccc1Cl,-4%,8.85%,8.7%,-2.55%,-1.2%,-9.05%
Cn1cnc([N+](=O)[O-])c1SCC(=O)O,-36.4%,-0.6%,-29.5%,-22.9%,-17.9%,-3.7%
CC(C)(C)c1ccc(O)c(Cl)c1,-15.8%,-7.65%,-5.9%,-7.85%,-11.1%,10.2%
CCc1nnc2n1N=C(c1ccc(-c3ccccc3)cc1)CS2,20.4%,28.3%,3.3%,5.05%,3.05%,26.1%
Cc1ccc([N+](=O)[O-])cc1NC(=O)C(=O)Cc1nc2ccc(C(=O)c3ccccc3)cc2[nH]c1=O,-4.7%,-20.7%,-9.05%,11.6%,10.3%,-5.7%
CCOC(=O)Cc1nc(Cl)c2c(C)c(C)sc2n1,29.8%,5.6%,6.9%,20.2%,24.9%,40.5%
CSc1n[nH]c(SC)n1,-4.3%,-15.2%,-4.15%,4.65%,-11.2%,-5.9%
CCN(CC)CCNCc1ccc(Cl)cc1,-16.5%,-38.8%,3.95%,6.15%,-8.7%,-16.1%
CCCCCC(=O)N1CCOCC1,11.2%,10.8%,5.6%,-6.35%,-21.4%,9%
Nc1ccccc1N=Cc1cc(F)ccc1[N+](=O)[O-],0.05%,4.4%,28.2%,-48.9%,4.4%,1.35%
COC1OC(COC(=O)c2ccccc2)C(OC(=O)c2ccccc2)C1NC(C)=O (configuration not stated),14.1%,18.7%,12.7%,62.1%,39.1%,28.4%
CC(C)(C)NO,7.3%,-0.85%,7.65%,3.4%,13.6%,-3.8%
Cc1ccc(C2=CC(=O)/C(=C\C(=O)c3ccc(Br)cc3)O2)c(C)c1,76.8% (active),77.8% (active),62.1%,34.8%,52.2%,71.9% (active)
Cc1ccc(C2(C(=O)O)CC2)cc1,-3.2%,-25.7%,12.3%,21.4%,-13.8%,5.15%
Cn1c(=O)c2c(ncn2CCN2CCNCC2)n(C)c1=O,13.8%,-12.8%,0.2%,-37.5%,25.4%,3.9%
O=CC(=O)c1cccc([N+](=O)[O-])c1,3.55%,7.75%,-3.6%,11.4%,-29.2%,10.4%
O=S(=O)(N/N=C/c1ccc(/C=N/NS(=O)(=O)c2ccccc2)cc1)c1ccccc1,-6.9%,-15.8%,-21.3%,12.6%,-7.95%,0.15%
C/C(=N\NC(N)=O)c1sc(-c2nc(C)c(/C(C)=N/NC(N)=O)s2)nc1C,32.8%,22.8%,20.9%,43.3%,-16.1%,27.5%

Structure (SMILES),growth inhibition [1],growth inhibition [2],growth inhibition [3],growth inhibition [4],growth inhibition [5],growth inhibition [6]
Cc1ccc(S(=O)(=O)N2N=C(c3ccccc3)CC2c2ccccc2)cc1 (configuration not stated),83.1% (active),87.1% (active),88.4% (active),81% (active),82% (active),91% (active)
C=CC1C(=O)N(C)[C@H](C(C)(C)C)N1C(=O)c1ccccc1 (some centres not stated),1.5%,11.9%,9.1%,-18.9%,2%,10%
COc1cc2c(c(OC)c1OC)-c1ccc(SC)c(=O)cc1[C@@H](NC1OCC(O)C(O)C1O)CC2 (some centres not stated),20.4%,35.1%,24.1%,8.65%,21.1%,16.8%
CC(C)(C)C1CCC(O)(CSc2ccccc2)CC1 (configuration not stated),6.7%,1.45%,-1.75%,-1.75%,-6.7%,-10.6%
NC(=O)N/N=C1\CC2CCC1C2Cl (configuration not stated),-0.05%,-1.35%,-5%,-0.45%,-13.7%,-14.8%
COC(=O)[C@@H]1CCC(/C(C#N)=C2/CC[C@@H](C(=O)OC)N2)=N1,8.45%,12.6%,1.2%,-5.1%,13.2%,11.1%
O=C(c1ccc([N+](=O)[O-])cc1)c1cc2ccccc2oc1=O,-12.1%,-8.5%,-9.85%,-73%,-18.4%,-9%
CCCCCCCCC(Br)C(Br)CCCCCCCC(=O)NCCCOC (configuration not stated),-2.45%,-13.5%,1.95%,-33.1%,1.95%,18.3%
COc1cc2c(cc1OC)C(NC(C)C)CCCC2 (configuration not stated),-7.6%,9.35%,-13.8%,-23.6%,-7.7%,-6.9%
Nc1ccc(-c2cc[cH-]c2)cc1.[Fe+2].c1cc[cH-]c1,8.2%,10.3%,10.8%,12.2%,21.4%,22.6%
FC(F)(F)C[P+](c1ccccc1)(c1ccccc1)c1ccccc1,40.9%,13.1%,15.3%,16.9%,11.5%,26%
Nc1[nH]n(-c2ccccc2)c(=O)c1/C=N/C(=S)NC1CCCCC1,-79%,-43.7%,-61%,-63.2%,-47.8%,-67.9%
CSC(=Nc1nnc(-c2ccc([N+](=O)[O-])cc2)s1)SC,8.35%,1.2%,-23.6%,-11.6%,-5.5%,-47%
CC(C)(CNC(=O)C12CC3CC(CC(C3)C1)C2)NC(=O)C12CC3CC(CC(C3)C1)C2,15.9%,12.5%,14.1%,11.1%,0.85%,27.8%
CC(=O)OCC(=O)c1ccccc1,-10.8%,6.65%,-3.8%,-4.15%,30.5%,-13.6%
Nc1ccc2cn[nH]c2c1,3.5%,-11.6%,-6.95%,-10.4%,5.8%,-2%
SCCCCN1CCCCC1,-17.2%,-14.3%,5.4%,-12.2%,-4.45%,-9.9%
O=[N+]([O-])c1ccccc1C1SCc2nc3ccccc3n21 (configuration not stated),25.2%,10.2%,31.8%,30.5%,44.5%,12.3%
Cc1ccc(S(=O)(=O)Oc2ccccc2C(=O)O)cc1,-7.9%,-14.7%,-12.3%,-55.3%,14.4%,-13.5%
O=C(O)CCC(=O)NNc1nc2ccccc2s1,22.1%,2%,29.1%,19.8%,-13.2%,44.4%
CCCCCCCCOC(=O)c1cc([N+](=O)[O-])c(Sc2ncnc3nc[nH]c23)c([N+](=O)[O-])c1,32%,30%,25.9%,11.8%,16.1%,24.2%
